Test results from PubChem BioAssay AID686978 (National Center for Advancing Translational Sciences (NCATS), 2013).
Among all 420,000 compounds or so, about 64,000 (15%) were called active. About 27% were inconclusive and are not listed. The list is a sample of the results. Values without a mark were called inactive. Calls follow the shape of the dose curve; as a rule, active = well fitted inhibition curve with a large enough effect; inconclusive = small, poorly fitted or top-dose-only effect; inactive = flat fitted curve, though single readings scatter.

experiment: qHTS for Inhibitors of human tyrosyl-DNA phosphodiesterase 1 (TDP1): qHTS in cells in absence of CPT; conditions: DT40 Tdp1-/- hTDP1 cells, no CPT, ATP luminescence, 48 h; activity change, negative = growth inhibition: at 46.2 µM (top of the series); also: nearly all actives have a fitted effect of over 55% in size
How it was run: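 DT40 Tdp1-/-;hTDP1 cells, no CPT (DMSO vehicle only), 400 cells/well; compounds pin-transferred; ≥48 hr, 37 °C; CellTiter-Glo 30 min RT dark, luminescence read.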
% is scaled to controls: 0 for no effect and ±100 for the full control effect; potency is read from the fitted curve at half-maximal effect.

Structure (SMILES) | activity change, negative = growth inhibition [%] | Potency
CCN([C@H](CO)C(C)C)S(=O)(=O)c1ccccc1Br | -1.36 | –
CCc1ccc(NC(=O)c2sc3nc4c(cc3c2N)CN(CC)CC4)cc1 | – | 18.4 µM (active)
COc1cc(NS(=O)(=O)c2ccccc2)ccc1-n1nc(C)cc1C | -20 | –
COc1ccc(CN2CCNC(=O)C2CC(=O)N(C)Cc2ccccn2)cc1OC (stereo unspecified) | 1.2 | –
O=C(CCCN1C(=O)C2C3C=CC(C3)C2C1=O)N1CCN(c2ccccc2)CC1 (stereo unspecified) | 2.5 | –
COc1ccc(CN2CCCC(C(=O)N3CCCCC3)C2)cc1 (stereo unspecified) | -15.9 | –
Cn1c(C(=O)NCCc2ccsc2)cc2c(=O)n(C)c3ccccc3c21 | – | 16.4 µM (active)
CN(c1ccc(OCC(=O)NC2=NCCS2)cc1)S(=O)(=O)c1ccc(F)cc1 | -12.9 | –
CCCCNC(=O)C(C)N(CCN(C)C)C(=O)CCCCCN1C(=O)NC(c2ccc(Cl)cc2)C(C(=O)OCc2ccccc2)=C1C (stereo unspecified) | – | 16.4 µM (active)
Cc1nn(-c2ccccc2)c(Cl)c1/C=C/C(=O)c1ccc(O)cc1 | – | 16.4 µM (active)
CCc1ccc(C(=O)OCC(=O)Nc2cccc(S(=O)(=O)NC3=NCCCCC3)c2)cc1 | -16.1 | –
O=C(O[C@@H]1[C@H](Cc2ccccc2)NS(=O)(=O)[C@H]2C[C@@H]3C=C[C@]12O3)c1ccccc1Br | – | 16.4 µM (active)
COc1ccccc1N1CCN(S(=O)(=O)c2ccc(Cl)cc2)CC1 | -14.6 | –
O/N=C1\CC2(Cc3nonc31)OCCO2 | -7.73 | –
COc1ccc(/C=C2/SC(=O)N(CCCCCC(=O)Nc3ccccc3C(=O)O)C2=S)cc1 | -28 | –
CC(=O)c1c(C)n(-c2ccc(N(C)C)cc2)c2ccc(OCC(N)=O)cc12 | – | 23.1 µM (active)
O=C(O)CCn1cc(/C=C/C(=O)c2ccc(Cl)cc2)c(-c2cccc(Br)c2)n1 | – | 23.1 µM (active)
Cc1nnc(NC(=O)c2ccc3nccnc3c2)s1 | -30 | –
Cc1ccc(S(=O)(=O)N2CCOCC2)cc1NC(=O)CSc1nnc(N)s1 | -2.06 | –
CCOC(=O)N1CCN(C(=O)COC(=O)c2cccc(S(C)(=O)=O)c2)CC1 | -11.6 | –
c1ccc(C2c3[nH]c4ccccc4c3CCN2Cc2cccn2-c2cccnc2)nc1 (stereo unspecified) | – | 5.8 µM (active)
COc1ccc(NC(=O)COC(=O)Cn2c(C)nc3ccccc32)cc1OC | -18.9 | –
COCC(=O)N(C)C[C@H]1Oc2cc(Br)ccc2S(=O)(=O)N([C@H](C)CO)C[C@H]1C | -22.5 | –
CC(CC(=O)O)CC(=O)NNC(=O)c1cccc(Br)c1 (stereo unspecified) | -3.65 | –
CCCCNC1(C#N)CCN(Cc2ccccc2)CC1 | 15.8 | –
COc1cc(/C=C2\SC(=S)N(Nc3ncc(C(F)(F)F)cc3Cl)C2=O)cc(OC)c1OC | -14.7 | –

Structure (SMILES) | activity change, negative = growth inhibition [%] | Potency
Cc1cc(=O)oc2cc(OCC(=O)Nc3nnc(C4CC4)s3)ccc12 | -15.1 | –
CC(C)NC(=S)N1CCN(S(C)(=O)=O)CC1 | 1.33 | –
N#Cc1ccc(-c2ccc3nccn3c2)cc1 | -7.83 | –
CCOc1ccc(S(=O)(=O)N2CCC(C(=O)NCC(=O)Nc3cccc(Cl)c3C)CC2)cc1 | -24.1 | –
Cc1ccc(C(=O)N(CC(=O)NC2CCCC2)c2ccc(F)cc2)s1 | -24.1 | –
Cc1cc2nc(SCCN3CCOCC3)[nH]c2cc1C | -12.7 | –
COC1=CC(=O)OC(C)(c2ccccc2)C1 (stereo unspecified) | -8.45 | –
CCC(=O)Nc1ccc(C(=O)NNC(=O)c2ccc(Cl)cc2)cc1 | -2.27 | –
O=C(CSc1nnnn1-c1ccccc1)NCc1ccco1 | -4.79 | –
COc1ccc(/C=C/C(=O)c2ccc(NS(=O)(=O)c3ccc(C)cc3)cc2)cc1O | – | 20.6 µM (active)
O=C(CS(=O)(=O)c1ccc(C(F)(F)F)cn1)NNC(=O)c1ccccc1 | -7.84 | –
CC(=O)Nc1ccc(C(=O)Nc2cc(S(=O)(=O)N3CCOCC3)ccc2N2CCOCC2)cc1 | -26.5 | –
CCCNC(=O)N1CCN(C(=O)NCCC)CC1 | 4.59 | –
COc1ccc(Cl)cc1NC(=O)CNc1ccccc1F | -8.29 | –
Cc1cc(C)cc(OCC(=O)OCC(=O)NC2CCCC2)c1 | -7.14 | –
Cc1ccc(NC(=O)NCC(c2cccnc2)N2CCOCC2)cc1 (stereo unspecified) | 6.95 | –
COc1ccc(-c2cc(-c3ccc(F)cc3)nc3c2COc2ccccc2-3)cc1 | -23.6 | –
CC(=O)Nc1cccc(NC(=O)CSc2nccn2Cc2ccc(F)cc2)c1 | 10.9 | –
CCOc1cc(/C=C2/C(=N)N3OC(C)=CC3=NC2=O)ccc1OC | -2.7 | –
CCOC(=O)c1c(S(=O)(=O)N2CCCC(C(=O)NCc3ccc(F)cc3)C2)c(C)n(CC)c1C (stereo unspecified) | -20.8 | –
COc1ccc(OC(C)C(=O)Nc2cccnc2)cc1 (stereo unspecified) | 4.05 | –
COc1ccc(NC(=O)CCc2nnc3n(CC(C)C)c(=O)c4ccccc4n23)cc1OC | -22.6 | –
Cc1coc(C)c1C(=O)CC1(O)C(=O)N(C)c2ccc(Cl)cc21 (stereo unspecified) | -16.7 | –
CCC1(c2ccccc2)NC(=O)N(CC(=O)c2ccc3c(c2)OCO3)C1=O (stereo unspecified) | -7.08 | –
O=C1CCCC2=C1C(c1cccs1)n1nc(SCc3ccccc3)nc1N2 (stereo unspecified) | – | 14.6 µM (active)
